Our source for the Potency values is PubChem BioAssay AID720664 (National Center for Advancing Translational Sciences (NCATS), 2013).

Structures are written as SMILES. Results filed as inconclusive are left out. A call without a number means that no potency is given here. Calls of active or inactive are those of the source. Calls follow the shape of the dose curve; as a rule, active = well fitted inhibition curve with a large enough effect; inconclusive = small, poorly fitted or top-dose-only effect; inactive = flat fitted curve, though single readings scatter.

Chain of Galactokinase (Homo sapiens) (P51570 whole entry, looked up): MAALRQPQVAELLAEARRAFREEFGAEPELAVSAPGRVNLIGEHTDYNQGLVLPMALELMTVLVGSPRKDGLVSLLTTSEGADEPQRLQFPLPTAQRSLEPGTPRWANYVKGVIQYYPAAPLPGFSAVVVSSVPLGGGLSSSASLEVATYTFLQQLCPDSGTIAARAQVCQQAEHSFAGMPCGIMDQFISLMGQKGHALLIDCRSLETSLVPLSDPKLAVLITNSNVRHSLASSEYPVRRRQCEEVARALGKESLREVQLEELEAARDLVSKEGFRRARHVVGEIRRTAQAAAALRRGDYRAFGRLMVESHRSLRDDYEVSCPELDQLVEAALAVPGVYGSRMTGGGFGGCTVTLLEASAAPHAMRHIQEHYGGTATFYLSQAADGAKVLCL

For this assay, the target named is Galactokinase (Homo sapiens) (UniProt P51570). Nature of the assay: qHTS for Inhibitors of Human Galactokinase (GALK): SAR round 3. To be noted: ADP detection luminescence, 1 h; series mostly up to 57.5 µM. The text has this:
Inherited deficiency of galactose-1-phosphate uridyltransferase (GALT) can result in a potentially lethal disorder called Classic Galactosemia (OMIM 230400). Several lines of evidence indicate that an elevated level of galactose-1-phosphate (gal-1-p), the product of galactokinase (GALK), is a major, if not sole, pathogenic mechanism in patients with classic galactosemia. Therefore, finding inhibitors of GALK is a potential novel therapy for this inherent metabolic disease and is the long term goal of this project. Active compounds observed in the qHTS GALK assay (AID: 1868) were cherry picked and re-screened for validation. GALK (provided by Kent Lai) was assayed using ATP and D-(+)-Galactose (Sigma-Aldrich cat# G0750) as substrates. Promega ADP-Glo technology was used to detect the ADP product formed after the kinase reaction. Kinase reactions with and without GALK were used as negative and positive controls together with Protein Tyrosine Phosphatase CD45 inhibitor (EMD Bioscience cat# 540215) which is shown to inhibit GALK activity. Decrease in activity corresponds to inhibition of the enzyme, the desired outcome for this assay. NIH Molecular Libraries Probe Production Network [MLPCN] NIH Chemical Genomics Center [NCGC] Grant: MH085689-01 PI Name: Kent Lai, University of Utah
Three uL/well of ATP-buffer solution (35 uM ATP, 20mM HEPES pH8.0, 5 mM MgCl2, 60 mM NaCl, 1 mM DTT, 0.01% BSA final concentration) was dispensed into 1536-well, assay plates (Greiner, solid white medium-binding plates) with Aurora Discovery BioRAPTR Flying Reagent Dispenser (FRD; Beckton-Dickenson). Compound and control solution (23 nL) was transferred to the assay plate using the Kalypsys 1536-pin tool apparatus. One uL/well GALK-galactose solution (5 nM GALK, 100 uM galactose, 20 mM HEPES pH8.0, 5 mM MgCl2, 60 mM NaCl, 1 mM DTT, 0.01% BSA final concentration) was then added using the FRD yielding a total kinase reaction volume of 4 uL/ well. After 1 hour of room temperature incubation, 4 uL Kinase-Glo Plus reagent was added for a final assay volume of 8 uL/well. Luminescence was detected with the ViewLux plate reader (Perkin Elmer, Waltham, MA) after 2 min incubation using a 1 sec exposure time and 2x binning.
As for `CC1=C(C(=O)Nc2nc3ccccc3s2)C(c2nn(C)cc2Cl)N=C(Nc2nc3ccccc3o2)N1` (stereo not given), the Potency result was “inactive”.
On to `O=C1CCCC2=C1C1(CCSC1)N=C(Nc1nc3ccccc3o1)N2` (stereo not given), for which the Potency was 19.3 µM (active).
Take `CC1=C(C(=O)NC2CC2)C(c2[nH]ncc2Cl)N=C(Nc2nc3ccccc3o2)N1` (stereo not given): the Potency entry is “inactive”.
The result for `O=C1CCCC2=C1C(c1[nH]ncc1Cl)NC(=NCc1cccnc1)N2` (stereo not given) reads “inactive”.
Turning to `Cn1cnc(CN=C2NC3=C(C(=O)CCC3)C(c3[nH]ncc3Cl)N2)c1` (stereo not given), the Potency entry was “inactive”.
On to `O=C1CCCC2=C1C(c1cccnc1Br)N=C(Nc1nc3ccccc3o1)N2` (stereo not given), for which the Potency result was “inactive”.
With `CNC(=O)C1=C(C)NC(Nc2nc3ccccc3o2)=NC12CCCC2`, the Potency entry is “inactive”.
The result for `O=C1CCCC2=C1C(c1[nH]ncc1Cl)NC(=NCc1ccccc1)N2` (stereo not given) reads “inactive”; that for `O=C1CCCC2CC(Nc3nc4ccccc4o3)CC(c3ccccc3)C12` (stereo not given), “inactive”; that for `CC1=C(C(=O)Nc2nc3ccccc3s2)C2(CCCC2)N=C(Nc2nc3ccccc3o2)N1`, “inactive”.
Consider `CN1C(=O)NC(c2ccccc2Cl)C2=C1CCCC2=O` (stereo not given), for which the Potency result is “inactive”.
As to `CC1=C(C(=O)NC2CCCC2)C(c2[nH]ncc2Cl)N=C(Nc2nc3ccccc3o2)N1` (stereo not given), the Potency entry was “inactive”.
Regarding `Cc1nc(C2=NC(c3ccccc3Cl)C3=C(CCCC3=O)N2)cs1` (stereo not given), the Potency entry was “inactive”.
For `O=C(Nc1ncc([S+](=O)([O-])N2CCOCC2)s1)c1cccc(Br)c1`, the Potency result is “inactive”.
In the case of `CC1(C)CC(=O)C2=C(C1)NC(Nc1nc3ccccc3o1)=NC21CCCCC1` it was “inactive”; in that of `O=C1CCCC2=C1C(c1ccccc1)N=C(Nc1nc3ccccc3o1)N2` (stereo not given), “inactive”; in that of `CC1=C(C(=O)N(C)c2ccccc2C)C(c2ccccc2Br)N=C(Nc2nc3ccccc3o2)N1` (stereo not given), “inactive”.
As for `O=C1CCCC2=C1C(c1[nH]ncc1Cl)N=C(Nc1ccccn1)N2` (stereo not given), the Potency result is “inactive”.
In the case of `COC(=O)c1ccccc1NC(=O)c1ccccc1OC(F)F` it was “inactive”; in that of `Nc1ncc(S(=O)(=O)N2CCOCC2)s1`, “inactive”; in that of `O=C1CCCC2=C1[C@@]1(CCC(c3ccccc3)C1)N=C(Nc1nc3ccccc3o1)N2` (stereo not given in full), “inactive”.
As to `O=C1CCCC2N=C(Nc3nc4ccccc4o3)CC(c3ccccc3Cl)C12` (stereo not given), the Potency entry is “inactive”.
Take `O=C1CCCC2=C1C1(CCCOC1)N=C(Nc1nc3ccccc3o1)N2` (stereo not given): the Potency entry is “inactive”.
Turning to `O=C1CCCC2=C1C(c1cccc(Oc3ccccc3)c1)N=C(Nc1nc3ccccc3o1)N2` (stereo not given), the Potency result was “inactive”.
On to `O=C1CCCC2=C1C1(CCCC1)N=C(Nc1nc3ccccc3n1Cc1ccccc1)N2`, for which the Potency entry was “inactive”.
Regarding `O=C1CCCC2=C1C(c1ccc(F)cc1)N=C(Nc1nc3ccccc3o1)N2` (stereo not given), the Potency entry was “inactive”.
Take `Cc1cccc2oc(NC3=NC(c4[nH]ncc4Cl)C4=C(CCCC4=O)N3)nc12` (stereo not given): the Potency entry was “inactive”.
On to `O=C1CCCC2=C1C(c1ccccc1Cl)N=C(c1ccccn1)N2` (stereo not given), for which the Potency result is “inactive”.
For `CC1=C(C(=O)Nc2ccc(Cl)cc2)C(c2ccccc2Br)N=C(Nc2nc3ccccc3o2)N1` (stereo not given), the Potency result was “inactive”.
With `Cn1c(NC2=NC3(CCCC3)C3=C(CCCC3=O)N2)nc2ccccc21`, the Potency entry is “inactive”.
As for `COc1ccc2oc(NC3=NC(c4[nH]ncc4Cl)C4=C(CCCC4=O)N3)nc2c1` (stereo not given), the Potency entry is “inactive”.
In the case of `O=C1CCCC2=C1C(c1[nH]ncc1Cl)N=C(Nc1nc3cccc(Cl)c3o1)N2` (stereo not given), the Potency result was “inactive”.
As to `Cc1cccc(C2N=C(Nc3nc4ccccc4o3)NC3=C2C(=O)CCC3)c1` (stereo not given), the Potency result was “inactive”.
Consider `O=C1CCCC2=C1C1(CCSCC1)N=C(Nc1nc3ccccc3o1)N2`, for which the Potency is 3.43 µM (active).
As to `O=C1CC(c2ccccc2)CC2=C1C1(CCCC1)N=C(Nc1nc3ccccc3o1)N2` (stereo not given), the Potency entry is “inactive”.
As for `O=C1CCCC2=C1C(c1[nH]ncc1Cl)NC(=NCc1ccoc1)N2` (stereo not given), the Potency entry is “inactive”.
As to `O=C1NC2=C(C(=O)CCC2)C(c2ccccc2Cl)N1` (stereo not given), the Potency result was “inactive”.
With `Cc1nc(NC2=NC(c3ccccc3Cl)C3=C(CCCC3=O)N2)oc1C` (stereo not given), the Potency entry is “inactive”.
For `O=C1CCCC2=C1C(c1[nH]ncc1Cl)N=C(Nc1nc3cc([S+](=O)([O-])N4CCCC4)ccc3o1)N2` (stereo not given), the Potency entry was “inactive”.
The result for `COc1ccc(C2N=C(Nc3nc4ccccc4o3)NC3=C2C(=O)CCC3)cc1` (stereo not given) reads “inactive”.
